# Test results: ChEMBL document CHEMBL1961873, “Compounds: GSK PKIS; Assays: Nanosyn kinase panel” (2012)
# Tests used:
# [1] = target: T1, Inhibitor of nuclear factor kappa-B kinase subunit epsilon (Homo sapiens) (UniProt Q14164); details: at 1 µM;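 further: reported values are averaged percent inhibition figures against human IKKε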
# T1 sequence (whole entry): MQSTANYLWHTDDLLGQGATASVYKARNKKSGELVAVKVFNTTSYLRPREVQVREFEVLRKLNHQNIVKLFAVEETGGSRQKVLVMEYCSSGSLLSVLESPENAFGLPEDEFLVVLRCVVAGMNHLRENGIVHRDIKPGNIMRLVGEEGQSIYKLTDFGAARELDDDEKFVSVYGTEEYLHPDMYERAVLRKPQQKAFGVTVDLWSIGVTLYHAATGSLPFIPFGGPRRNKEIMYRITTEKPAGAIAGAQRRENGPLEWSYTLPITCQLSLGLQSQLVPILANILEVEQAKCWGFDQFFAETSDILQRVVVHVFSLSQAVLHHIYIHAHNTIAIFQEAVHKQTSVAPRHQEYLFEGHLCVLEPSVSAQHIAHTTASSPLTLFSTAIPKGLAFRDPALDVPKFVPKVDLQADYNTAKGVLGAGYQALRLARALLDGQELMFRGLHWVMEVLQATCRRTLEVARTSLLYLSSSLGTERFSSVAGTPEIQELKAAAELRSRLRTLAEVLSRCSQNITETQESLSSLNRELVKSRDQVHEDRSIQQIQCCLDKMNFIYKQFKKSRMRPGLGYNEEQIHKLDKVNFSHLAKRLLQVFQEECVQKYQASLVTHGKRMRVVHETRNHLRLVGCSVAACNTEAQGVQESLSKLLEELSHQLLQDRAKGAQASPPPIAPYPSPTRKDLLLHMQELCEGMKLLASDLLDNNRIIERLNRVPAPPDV
# [2] = target: T2, Serine/threonine-protein kinase Nek1 (Homo sapiens) (UniProt Q96PY6); details: at 0.1 µM
# T2 sequence (whole entry): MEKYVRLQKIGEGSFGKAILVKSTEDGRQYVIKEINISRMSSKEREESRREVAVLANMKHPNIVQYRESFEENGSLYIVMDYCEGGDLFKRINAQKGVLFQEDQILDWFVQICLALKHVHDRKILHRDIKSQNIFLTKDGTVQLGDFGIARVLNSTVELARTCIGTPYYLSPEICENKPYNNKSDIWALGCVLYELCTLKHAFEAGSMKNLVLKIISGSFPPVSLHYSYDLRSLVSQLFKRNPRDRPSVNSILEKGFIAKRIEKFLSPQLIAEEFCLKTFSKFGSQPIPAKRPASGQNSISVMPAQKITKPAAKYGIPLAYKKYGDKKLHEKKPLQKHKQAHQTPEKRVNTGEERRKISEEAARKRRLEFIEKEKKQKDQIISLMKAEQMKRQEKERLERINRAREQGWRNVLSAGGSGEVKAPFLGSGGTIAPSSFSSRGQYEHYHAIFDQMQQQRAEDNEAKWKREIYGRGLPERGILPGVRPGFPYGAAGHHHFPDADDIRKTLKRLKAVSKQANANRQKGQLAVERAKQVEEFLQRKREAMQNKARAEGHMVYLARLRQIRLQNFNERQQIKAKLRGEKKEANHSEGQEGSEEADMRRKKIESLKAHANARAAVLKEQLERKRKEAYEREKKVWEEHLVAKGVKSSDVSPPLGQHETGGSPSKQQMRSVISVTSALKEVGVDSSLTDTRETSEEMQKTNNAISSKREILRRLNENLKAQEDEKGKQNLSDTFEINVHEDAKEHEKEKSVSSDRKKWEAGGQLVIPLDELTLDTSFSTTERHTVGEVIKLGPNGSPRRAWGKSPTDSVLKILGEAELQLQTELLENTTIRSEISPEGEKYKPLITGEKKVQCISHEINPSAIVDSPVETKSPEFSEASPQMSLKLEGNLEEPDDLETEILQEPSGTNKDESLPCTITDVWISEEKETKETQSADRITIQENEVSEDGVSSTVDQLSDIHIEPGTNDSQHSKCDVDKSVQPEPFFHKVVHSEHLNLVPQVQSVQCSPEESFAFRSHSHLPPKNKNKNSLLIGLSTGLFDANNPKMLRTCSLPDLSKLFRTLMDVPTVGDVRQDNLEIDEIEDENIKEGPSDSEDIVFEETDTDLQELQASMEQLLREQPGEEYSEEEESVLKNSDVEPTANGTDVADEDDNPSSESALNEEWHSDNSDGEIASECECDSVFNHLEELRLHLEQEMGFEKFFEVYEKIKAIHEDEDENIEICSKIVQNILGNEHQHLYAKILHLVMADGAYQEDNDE
# [3] = target: T2, Serine/threonine-protein kinase Nek1 (Homo sapiens); details: at 1 µM
# [4] = target: T3, Serine/threonine-protein kinase Nek2 (Homo sapiens) (UniProt P51955); details: at 0.1 µM
# T3 sequence (whole entry): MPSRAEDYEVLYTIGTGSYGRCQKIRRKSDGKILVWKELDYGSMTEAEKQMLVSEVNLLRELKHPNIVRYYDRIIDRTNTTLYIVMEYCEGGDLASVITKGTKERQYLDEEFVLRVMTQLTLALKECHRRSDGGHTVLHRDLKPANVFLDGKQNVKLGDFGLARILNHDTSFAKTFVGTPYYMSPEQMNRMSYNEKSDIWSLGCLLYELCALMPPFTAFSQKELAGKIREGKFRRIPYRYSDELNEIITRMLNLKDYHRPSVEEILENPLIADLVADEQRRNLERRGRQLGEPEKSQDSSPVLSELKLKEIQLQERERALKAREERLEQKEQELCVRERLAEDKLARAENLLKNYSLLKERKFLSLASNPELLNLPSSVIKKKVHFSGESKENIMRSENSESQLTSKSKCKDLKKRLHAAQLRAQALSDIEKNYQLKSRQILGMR
# [5] = target: T3, Serine/threonine-protein kinase Nek2 (Homo sapiens); details: at 1 µM
# [6] = target: Serine/threonine-protein kinase Nek6 (Homo sapiens) (UniProt Q9HC98); details: at 0.1 µM
# [7] = target: Serine/threonine-protein kinase Nek6 (Homo sapiens) (UniProt Q9HC98); details: at 1 µM
# [8] = target: Serine/threonine-protein kinase Nek7 (Homo sapiens) (UniProt Q8TDX7); details: at 0.1 µM
# [9] = target: Serine/threonine-protein kinase Nek7 (Homo sapiens) (UniProt Q8TDX7); details: at 1 µM
# [10] = target: T4, Serine/threonine-protein kinase Nek9 (Homo sapiens) (UniProt Q8TD19); details: at 0.1 µM;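 further: reported value is the mean percent inhibition of NEK9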
# T4 sequence (whole entry): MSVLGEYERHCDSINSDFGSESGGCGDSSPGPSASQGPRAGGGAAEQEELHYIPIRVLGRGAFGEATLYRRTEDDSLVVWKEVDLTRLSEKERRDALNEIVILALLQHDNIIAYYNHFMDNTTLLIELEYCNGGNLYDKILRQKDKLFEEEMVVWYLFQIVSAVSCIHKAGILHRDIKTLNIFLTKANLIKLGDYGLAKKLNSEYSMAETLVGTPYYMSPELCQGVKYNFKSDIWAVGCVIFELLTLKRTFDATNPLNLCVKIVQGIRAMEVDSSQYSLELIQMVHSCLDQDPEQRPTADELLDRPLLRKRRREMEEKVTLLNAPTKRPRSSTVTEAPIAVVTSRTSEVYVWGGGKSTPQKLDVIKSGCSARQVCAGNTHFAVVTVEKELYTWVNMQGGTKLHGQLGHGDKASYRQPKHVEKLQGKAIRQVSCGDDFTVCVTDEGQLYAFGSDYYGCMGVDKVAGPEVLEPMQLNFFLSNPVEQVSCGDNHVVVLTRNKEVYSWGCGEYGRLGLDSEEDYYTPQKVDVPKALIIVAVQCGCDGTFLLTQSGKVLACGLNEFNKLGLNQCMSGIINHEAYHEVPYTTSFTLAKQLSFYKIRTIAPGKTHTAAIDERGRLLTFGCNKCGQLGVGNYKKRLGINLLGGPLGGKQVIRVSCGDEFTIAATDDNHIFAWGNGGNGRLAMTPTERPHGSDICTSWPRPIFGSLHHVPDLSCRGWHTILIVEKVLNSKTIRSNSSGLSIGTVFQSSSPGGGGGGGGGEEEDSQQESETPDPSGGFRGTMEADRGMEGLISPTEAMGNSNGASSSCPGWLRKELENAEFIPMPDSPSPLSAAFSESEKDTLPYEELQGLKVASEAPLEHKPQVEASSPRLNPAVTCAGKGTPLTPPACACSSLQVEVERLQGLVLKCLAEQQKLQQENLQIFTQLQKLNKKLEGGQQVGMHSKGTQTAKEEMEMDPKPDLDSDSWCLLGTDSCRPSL
# Sequence of Serine/threonine-protein kinase Nek7 (Homo sapiens) (Q8TDX7 whole entry, looked up): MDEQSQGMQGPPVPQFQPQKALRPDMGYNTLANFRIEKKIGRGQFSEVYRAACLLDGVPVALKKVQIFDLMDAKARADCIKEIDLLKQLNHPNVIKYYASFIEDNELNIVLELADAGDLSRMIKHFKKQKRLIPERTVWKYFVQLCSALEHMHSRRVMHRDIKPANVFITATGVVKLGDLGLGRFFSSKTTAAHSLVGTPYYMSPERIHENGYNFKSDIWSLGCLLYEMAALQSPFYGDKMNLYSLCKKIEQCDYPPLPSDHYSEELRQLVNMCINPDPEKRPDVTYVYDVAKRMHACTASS
# Sequence of Serine/threonine-protein kinase Nek6 (Homo sapiens) (Q9HC98 whole entry): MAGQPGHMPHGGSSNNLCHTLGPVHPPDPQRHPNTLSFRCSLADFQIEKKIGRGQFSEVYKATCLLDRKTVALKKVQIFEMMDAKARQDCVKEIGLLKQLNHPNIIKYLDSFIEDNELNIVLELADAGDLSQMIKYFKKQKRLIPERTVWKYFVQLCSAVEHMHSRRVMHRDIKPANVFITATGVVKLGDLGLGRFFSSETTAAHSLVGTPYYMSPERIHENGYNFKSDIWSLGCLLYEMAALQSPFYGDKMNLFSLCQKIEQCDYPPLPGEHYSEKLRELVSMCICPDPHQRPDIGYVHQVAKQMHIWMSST
structure (smiles),measurement,setting,value
[O-][S+]1CCN(Cc2ccc(-c3ccc4ncnc(Nc5ccc(OCc6cccc(F)c6)c(Cl)c5)c4c3)o2)CC1,inhibition,[1],7.12%
same,inhibition,[2],1.83%
same,inhibition,[3],3.84%
same,inhibition,[4],6.03%
same,inhibition,[5],7.92%
same,inhibition,[6],12.5%
same,inhibition,[7],1.99%
same,inhibition,[8],2.99%
same,inhibition,[9],8.43%
same,inhibition,[10],12.2%
